Compound activity from PubChem BioAssay.
WRN helicase inh: WRN helicase (human) inhibition. Q14191. WRN helicase unwinding, fluorescent forked duplex, kinetic. Potency, µM (doses to about 114 µM), for inactives: top-dose activity change, negative = inhibition, actives largely listed as inhibitors. 0.46% of 360,000 active. AID 651768; further: nearly all actives have a fitted effect of over 55% in size
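Enzyme (20 nM final) and test compound sit together 15 min at room temperature before substrate addition. Substrate is a single-forked duplex oligonucleotide (100 nM) labelled with fluorophore and quencher, with 2 mM ATP; helicase unwinding raises red fluorescence, read kinetically.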
L3MBTL1 inh: blocks human L3MBTL1. 0.66% of 230,000 active. AlphaScreen L3MBTL1–H3K9me1 peptide binding. Potency, µM (titrated, usually from 57.1 µM), for inactives: top-dose activity, negative = inhibition, hits mostly inhibitors. Q9Y468; further: nearly all actives have a fitted effect of over 60% in size
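L3MBTL1 50 nM + b-AHA-H3(1-15)K9me1 75 nM, 30 min RT; compound added, 30 min RT; streptavidin donor/Ni-chelate acceptor beads 10 ug/mL each final, 30 min RT dark; AlphaScreen read.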
FEN1 inhibitor: inhibitors of human flap endonuclease 1; 0.35% of 390,000 active; P39748; Recombinant FEN1 flap cleavage, fluorescence, 15 min; Potency, µM (top dose mostly 114 µM), inactives show at the top dose activity change, negative = inhibition, usual class: inhibitors; further: nearly all actives have a fitted effect of over 65% in size
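Quantitative HTS format: each compound was titrated, incubated with 10 nM nuclease for 15 min at room temperature, then challenged with flap substrate at 50 nM final. Signal change over 15 min gave concentration–effect curves.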
BLM helicase inh: blocks DNA unwinding by human BLM helicase; Potency, µM (titrated, usually from 56.1 µM), inactives show at the top dose activity change, negative = inhibition, most hits filed as inhibitors; recombinant BLM DNA unwinding, fluorescence dequenching; P54132; 0.2% of 350,000 active;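 further: plate controls were vehicle for no effect and no enzyme for full effect; nearly all actives have a fitted effect of over 35% in size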
RECQ1 helicase: blocks DNA unwinding by human RECQ1; Potency, µM (titrated, usually from 57.3 µM), for the others: at the top dose activity, negative = inhibition, usual class: inhibitors; 0.54% of 240,000 active; RECQ1 DNA unwinding, red fluorescence kinetic read; AID 2549;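 further: plate controls were vehicle for no effect and no enzyme for full effect; nearly all actives have a fitted effect of over 30% in size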
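RECQ1T1 50 nM; forked duplex (20 bp + 30-nt ss tails) 200 nM, ATP 2 mM final; pH 8.0, 2 mM MgCl2, 2.5 ug/ml poly(dI-dC); 15 min compound preincubation; discontinuous kinetic read over 2 h at RT.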
Numbers without * were called inactive; i = inactive; ? = inconclusive; nt = no result shown; ! = not confirmed by another sample; [ ] = remark or other dose. This is a sample that favours compounds with a hit; in the whole collection about 0.99% have one here. The call rests on the fitted dose curve; in most records, active means well fitted curve in the direction sought with a large enough effect; inconclusive means small, poorly fitted or top-dose-only effect, or another doubt; inactive means no such curve, though single readings can be large; an effect the other way counts as inactive or inconclusive. Unless noted, on the % scale 0 is the no-effect control and ±100 the full control effect; potency means the concentration at half of the fitted maximal effect.

SMILES	WRN helicase inh	L3MBTL1 inh	FEN1 inhibitor	BLM helicase inh	RECQ1 helicase
CCCCCCc1cc2cc(-c3nnc(-c4ccccc4OC)o3)c(=O)oc2cc1O	45µM*	nt	45µM*	?	i
O=C(Nc1cccc(Cl)c1)c1ccccc1	-4%	8%	15%	nt	nt
CCCN1C(=O)/C(=C\C=C2/Sc3ccccc3N2CC)SC1=S	nt	2%	nt	-1%	i
N#C/C(=C\c1ccc(O)c(O)c1)C(=O)NCCCc1ccccc1	?	?	0%	?	16µM*
O=C(Nc1cc(Sc2ccccn2)cc([N+](=O)[O-])c1)c1ccc([N+](=O)[O-])cc1	32µM*	-6%	-27%	-13%	-12%
c1ccc2c(C(c3c[nH]c4ccccc34)c3c[nH]c4ccccc34)c[nH]c2c1	nt	nt	0%	nt	nt
COc1ccc(C2N=C(N)N=C(N)N2c2ccc(C)cc2)cc1 (centres undefined)	4%	nt	0%	-8%	-8%
O=[N+]([O-])c1cc(/C=N\Nc2nccs2)ccc1O	nt	nt	nt	28µM*	11µM*
Cc1nn(Cc2ccccc2)c2sc(C(=O)N3CCN(Cc4ccc5c(c4)OCO5)CC3)cc12	-10%	nt	-6%	-6%	-16%
Cc1ccc(NC(=S)c2nc3ccccc3[nH]2)c(C)c1	2%	?	-9%	0%	4.5µM*
CC1CC1c1ccc(/C=C(\C#N)C(=O)Nc2cc(Cl)ccc2Cl)o1 (centres undefined)	-33%	-12%	1%	-3%	3%
CCOC(=O)C1=C(C)N(C[C@@H]2CC[C@@H](Cc3ccc(-c4ccccc4)cc3)O2)C(=O)NC1c1ccc(C(F)(F)F)cc1 (some centres undefined)	-10%	-2%	-24%	nt	nt
O=C(C=Cc1ccccc1F)c1ccccc1	-20%	nt	nt	nt	nt
Cc1sc2ncn(CC(=O)NCc3ccco3)c(=O)c2c1-c1ccc(F)cc1	-17%	-9%	7%	-8%	-15%
O=[N+]([O-])c1ccc(S(=O)Cc2ccccc2)c([N+](=O)[O-])c1 (centres undefined)	10µM*	nt	?	nt	nt
O=[N+]([O-])c1ccccc1S(=O)(=O)Nc1ccc(S(=O)(=O)Nc2nccs2)cc1	-21%	nt	0%	-8%	nt
COc1ccc(Nc2nc(N3CCCC3)nc3ccccc23)c(OC)c1	?	8%[11.4 µM]	50µM*	52%	-15%
O=c1ccsn1Cc1ccccc1	50µM*	nt	56µM*	0%	-10%
CCOc1ccc(C(=O)N/N=C/c2cc(Cl)ccc2[N+](=O)[O-])cc1	-25%	1%	-12%	11µM*	-2%
COc1ccc(/C=N/NC(=O)c2ccccc2OC)cc1COc1ccc(C)cc1	-26%	nt	-2%	-3%	nt
Cc1ccc(NC(=O)CSc2nc(-c3ccc(C(C)(C)C)cc3)nc3cc(=O)[nH]n23)cc1C	nt	nt	18%	3%	nt
N#C/C(=C\c1ccc(O)c(O)c1)C(=O)OCCc1cccs1	nt	nt	nt	-30%	28µM*
Cc1cc(/C=N/NS(=O)(=O)c2ccc(F)c(Cl)c2)no1	-4%	14%	-3%	-4%	11%
COc1ccc(/C=N\NC(=O)c2ccc([N+](=O)[O-])c(C)c2)cc1COc1ccccc1C(N)=O	?	nt	79µM*	?	nt
Cc1ccc(NC(=O)c2ccc([N+](=O)[O-])o2)c(C)c1	3%	-1%	5%	-6%	i
SMILES	WRN helicase inh	L3MBTL1 inh	FEN1 inhibitor	BLM helicase inh	RECQ1 helicase
O=C(NNc1c(F)c(F)cc(F)c1F)c1ccc(Cl)nc1	-5%[57.1 µM]	nt	14%	0%	nt
FC(F)(F)c1cc(Cl)c2nc(-c3ccco3)c(Cc3ccccc3C(F)(F)F)n2c1	-4%	nt	nt	nt	nt
CCc1ccc(S(=O)(=O)/N=C2\C=C(Nc3ccc(C(=O)O)cc3)C(=O)c3ccccc32)cc1	-18%[11.6 µM]	nt	-31%	25µM*	nt
N/C(CN1CCCC1=O)=N\OC(=O)c1ccc(Cl)cc1	0%	0%	2%	-1%	-2%
CC1CCCC(NC(=O)COC(=O)c2ccccc2[N+](=O)[O-])C1C (centres undefined)	-30%	-4%	-2%	-3%	-12%
COc1ccc(CC(=O)Nc2cc(=O)n(C)c(=O)n2C)cc1	4%	nt	-2%	-3%	-7%
Oc1c(Br)cc(C=Nc2ccc3nc(-c4ccccc4)[nH]c3c2)c(O)c1Br	?	nt	40µM*	-15%	-10%
O=C(O)CCCCC1CCSS1 (centres undefined)	-21%	3.2µM*	-10%	14µM*!	2.8µM*!
O=C(Oc1ccc(-c2cnc3ccccc3n2)cc1)c1ccc(Cl)c([N+](=O)[O-])c1	-2%	?	-6%	-3%	-12%
N#Cc1c(NC(=O)CCn2cnc3ccccc3c2=O)oc(-c2ccccc2)c1-c1ccccc1	-9%	-1%	-4%	-10%	-10%
CCOc1ccc(NC(c2ccc(Cl)cc2)c2nnc(-c3cccc(F)c3)o2)cc1 (centres undefined)	nt	nt	5%	1%	nt
Cc1ccccc1CNC(=O)Cn1ncn2nc(-c3cccs3)cc2c1=O	nt	nt	89µM*	-2%	nt
Cc1cc(C)nc(NN2C(=O)/C(=C/c3ccccc3)SC2=S)n1	7%	-12%	11%	-1%	-6%
O=C(Nc1ccccc1)C1=C[C@H](c2csc3ccccc23)C[C@H](OCCCCO)O1	-8%	4%	-17%	-5%	40µM*
COc1cccc(/C=N/NC(=O)C(=O)N2CCCC2)c1O	2%	22µM*	1%	1%	-2%
COCCNC(=O)c1cc(S(=O)(=O)N2CCCCC2)ccc1N1CCOCC1	2%	5%	-1%	nt	nt
CN1C(=O)N(C)C2=NNC=NC2(O)C1=O (centres undefined)	nt	nt	nt	28µM*	-3%
Cc1cccc(N=Nc2ccc(O)c3ncccc23)c1	-28%	20µM*	-6%	1%	i
O=c1cc(-c2ccccc2O)oc2c(O)c(O)ccc12	nt	nt	nt	-30%	3.2µM*
O=C1C=CC(=O)N1c1cccc(-c2ccccc2)c1	32µM*	-16%	1%	4%	-5%
Nc1ccc(N=Nc2ccccc2)c2ccccc12	9%	32µM*	-9%	-14%	-18%
C=CCNc1n[nH]c(=S)s1	4%	nt	nt	nt	nt
